In PubChem BioAssay AID1159580 (chemical genetic matrix, 2015):
The whole screen tested about 5,500 compounds, of which about 2,000 (36%) were called active. Roughly 18% stayed inconclusive and do not appear here. No stated cut-off is given here; in the data, active means normalized growth mostly below about 0.91 (no sharp cut-off); inconclusive means no clear call, values can overlap the other calls; inactive means mostly above about 0.92. Some of the results follow.

Assay: chemical genetic growth profiling, strain panel (AID 1159580);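 further: tested at 20 µM; growth read once vehicle control cultures reached saturation at 30 °C; 1 = growth at the plate median or of vehicle wells; lower values mean less growth of the strain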
Settings: growth OD

Measured: normalized growth

NC(=O)NC1NC(=O)NC1=O (configuration not stated)
inactive: S. cerevisiae deletion strains, locus YJR075W, strain HOC1, active compounds read low 1.01 | S. cerevisiae deletion strains, locus YKL009W, strain mrt4, active compounds read low 0.989 | S. cerevisiae deletion strains, locus YKL068W, active compounds read low 0.987 | S. cerevisiae deletion strains, locus YKL085W, strain MDH1 (second series), active compounds read low 0.981 | S. cerevisiae deletion strains, locus YKL085W, strain MDH1, active compounds read low 0.981 | S. cerevisiae deletion strains, locus YKL160W, strain elf1, active compounds read low 0.979 | S. cerevisiae deletion strains, locus YKL190W, strain CNB1, active compounds read low 0.997 | S. cerevisiae deletion strains, locus YKR001C, strain vps1, active compounds read low 0.984 | S. cerevisiae deletion strains, locus YKR026C, strain gcn3, active compounds read low 1 | S. cerevisiae deletion strains, locus YKR091W, strain srl3, active compounds read low 1 | S. cerevisiae deletion strains, locus YLL001W, strain dnm1, active compounds read low 1 | S. cerevisiae deletion strains, locus YLL026W, active compounds read low 1.01 | S. cerevisiae deletion strains, locus YLL041C, strain sdh2, active compounds read low 1 | S. cerevisiae deletion strains, locus YLR027C, strain aat2, active compounds read low 1 | S. cerevisiae deletion strains, locus YLR039C, strain RIC1, active compounds read low 1.03 | S. cerevisiae deletion strains, locus YLR058C, strain SHM2, active compounds read low 0.99 | S. cerevisiae deletion strains, locus YLR102C, strain apc9, active compounds read low 0.987 | S. cerevisiae deletion strains, locus YLR113W, strain HOG1, active compounds read low 1.04 | S. cerevisiae deletion strains, locus YLR221C, strain rsa3, active compounds read low 0.998 | S. cerevisiae deletion strains, locus YLR258W, strain gsy2, active compounds read low 1 | S. cerevisiae deletion strains, locus YLR262C, strain YPT6 (second series), active compounds read low 1.02 | S. cerevisiae deletion strains, locus YLR262C, strain YPT6, active compounds read low 0.965 | S. cerevisiae deletion strains, locus YLR268W, strain sec22, active compounds read low 0.917 | S. cerevisiae deletion strains, locus YLR320W, strain mms22, active compounds read low 1 | S. cerevisiae deletion strains, locus YLR330W, strain CHS5, active compounds read low 0.991 | S. cerevisiae deletion strains, locus YLR342W, strain FKS1 (second series), active compounds read low 1.06 | S. cerevisiae deletion strains, locus YLR342W, strain FKS1, active compounds read low 1 | S. cerevisiae deletion strains, locus YLR357W, strain rsc2, active compounds read low 0.968 | S. cerevisiae deletion strains, locus YLR370C, strain arc18, active compounds read low 1 | S. cerevisiae deletion strains, locus YLR371W, strain rom2, active compounds read low 0.971 | S. cerevisiae deletion strains, locus YLR384C, strain iki3, active compounds read low 1.01 | S. cerevisiae deletion strains, locus YLR418C, strain cdc73, active compounds read low 0.965 | S. cerevisiae deletion strains, locus YML016C, strain PPZ1, active compounds read low 0.987 | S. cerevisiae deletion strains, locus YML032C, strain rad52, active compounds read low 0.981 | S. cerevisiae deletion strains, locus YML120C, strain ndi1, active compounds read low 1.01 | S. cerevisiae deletion strains, locus YML124C, strain tub3, active compounds read low 0.978 | S. cerevisiae deletion strains, locus YMR058W, strain fet3, active compounds read low 1.01 | S. cerevisiae deletion strains, locus YMR078C, strain ctf18, active compounds read low 0.976 | S. cerevisiae deletion strains, locus YMR125W, strain sto1, active compounds read low 1 | S. cerevisiae deletion strains, locus YMR129W, active compounds read low 1 | S. cerevisiae deletion strains, locus YMR205C, strain PFK2, active compounds read low 0.982 | S. cerevisiae deletion strains, locus YMR223W, strain ubp8, active compounds read low 1 | S. cerevisiae deletion strains, locus YMR231W, strain pep5, active compounds read low 0.994 | S. cerevisiae deletion strains, locus YMR263W, strain SAP30, active compounds read low 0.988 | S. cerevisiae deletion strains, locus YMR307W, strain GAS1, active compounds read low 1.01 | S. cerevisiae deletion strains, locus YNL067W, strain RPL9B, active compounds read low 0.982 | S. cerevisiae deletion strains, locus YNL071W, strain lat1, active compounds read low 1.01 | S. cerevisiae deletion strains, locus YNL128W, strain TEP1, active compounds read low 0.997 | S. cerevisiae deletion strains, locus YNL153C, strain GIM3, active compounds read low 0.987 | S. cerevisiae deletion strains, locus YNL183C, strain NPR1, active compounds read low 0.977 | S. cerevisiae deletion strains, locus YNL209W, strain ssb2, active compounds read low 1 | S. cerevisiae deletion strains, locus YNL233W, strain BNI4, active compounds read low 0.978 | S. cerevisiae deletion strains, locus YNL248C, strain rpa49, active compounds read low 0.999 | S. cerevisiae deletion strains, locus YNL250W, strain rad50, active compounds read low 0.981 | S. cerevisiae deletion strains, locus YNL271C, strain bni1, active compounds read low 0.977 | S. cerevisiae deletion strains, locus YNL298W, strain CLA4, active compounds read low 0.985 | S. cerevisiae deletion strains, locus YNL307C, strain MCK1, active compounds read low 0.985 | S. cerevisiae deletion strains, locus YNL322C, strain KRE1 (second series), active compounds read low 0.986 | S. cerevisiae deletion strains, locus YNL322C, strain KRE1, active compounds read low 0.998 | S. cerevisiae deletion strains, locus YNR049C, strain mso1, active compounds read low 1.01 | S. cerevisiae deletion strains, locus YNR052C, strain pop2, active compounds read low 0.992 | S. cerevisiae deletion strains, locus YOL006C, strain TOP1, active compounds read low 0.996 | S. cerevisiae deletion strains, locus YOL012C, strain htz1 0.886 | S. cerevisiae deletion strains, locus YOL147C, strain pex11, active compounds read low 0.983 | S. cerevisiae deletion strains, locus YOR001W, strain rrp6, active compounds read low 1 | S. cerevisiae deletion strains, locus YOR061W, strain CKA2, active compounds read low 0.991 | S. cerevisiae deletion strains, locus YOR069W, strain VPS5, active compounds read low 0.99 | S. cerevisiae deletion strains, locus YOR070C, strain gyp1, active compounds read low 1 | S. cerevisiae deletion strains, locus YOR080W, strain dia2, active compounds read low 0.993 | S. cerevisiae deletion strains, locus YOR083W, strain WHI5, active compounds read low 0.992 | S. cerevisiae deletion strains, locus YOR106W, strain vam3, active compounds read low 0.99 | S. cerevisiae deletion strains, locus YOR136W, strain idh2, active compounds read low 0.993 | S. cerevisiae deletion strains, locus YOR144C, strain elg1, active compounds read low 0.984 | S. cerevisiae deletion strains, locus YOR184W, strain ser1, active compounds read low 0.967 | S. cerevisiae deletion strains, locus YOR231W, strain MKK1, active compounds read low 1.03 | S. cerevisiae deletion strains, locus YOR265W, strain rbl2, active compounds read low 1.03 | S. cerevisiae deletion strains, locus YOR270C, strain vph1, active compounds read low 1.03 | S. cerevisiae deletion strains, locus YOR290C, strain snf2, active compounds read low 1.03 | S. cerevisiae deletion strains, locus YOR316C, strain cot1, active compounds read low 0.977 | S. cerevisiae deletion strains, locus YPL051W, strain arl3, active compounds read low 1 | S. cerevisiae deletion strains, locus YPL055C, strain LGE1, active compounds read low 1.01 | S. cerevisiae deletion strains, locus YPL078C, strain atp4, active compounds read low 1 | S. cerevisiae deletion strains, locus YPL106C, strain sse1, active compounds read low 0.977 | S. cerevisiae deletion strains, locus YPL240C, strain hsp82, active compounds read low 1.01 | S. cerevisiae deletion strains, locus YPL241C, strain CIN2, active compounds read low 0.992 | S. cerevisiae deletion strains, locus YPL256C, strain CLN2, active compounds read low 1.03 | S. cerevisiae deletion strains, locus YPR119W, strain clb2, active compounds read low 0.982 | S. cerevisiae deletion strains, locus YPR141C, strain kar3, active compounds read low 0.98 | S. cerevisiae deletion strains, locus YPR163C, strain tif3, active compounds read low 0.981 | S. cerevisiae deletion strains, locus YPR167C, strain met16, active compounds read low 0.979 | S. cerevisiae deletion strains, strain wtn01, active compounds read low 0.971 | S. cerevisiae strains, strain wild type, active compounds read low 0.996
